Compound activity deposited in PubChem by Buhrlage Lab, Dana-Farber Cancer Institute and Novartis Institutes for BioMedical Research (Cambridge, Mass).
A selection: hits, their analogues and other compounds. The true share with any hit is near 12%.
USP17 block = inhibitors of human USP17 deubiquitinase | inhibition, % at 50 µM | hit rate 6.5% among 47,000 | purified USP17, Ub-rhodamine cleavage fluorescence, 3 h | AID 1645855
UCHL1 inh = blocks human UCHL1 ubiquitin-rhodamine cleavage. P09936. AID 1645859. hit rate 0.2% among 47,000. purified UCHL1, Ub-rhodamine cleavage fluorescence. inhibition, % at 20 µM
Target sequence (P09936 whole entry, looked up): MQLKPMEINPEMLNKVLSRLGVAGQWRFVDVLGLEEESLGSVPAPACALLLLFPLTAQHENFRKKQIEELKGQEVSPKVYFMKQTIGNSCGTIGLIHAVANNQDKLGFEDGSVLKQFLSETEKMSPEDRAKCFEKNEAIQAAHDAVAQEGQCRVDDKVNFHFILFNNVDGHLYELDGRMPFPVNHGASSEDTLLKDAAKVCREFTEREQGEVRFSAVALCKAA
USP30 block = human USP30 deubiquitinase inhibition. hit rate 5.3% among 47,000. purified USP30, Ub-rhodamine cleavage fluorescence. inhibition, % at 25 µM. Q70CQ3. AID 1645860
USP8 inh = inhibitors of human USP8 deubiquitinase; purified USP8, Ub-rhodamine cleavage fluorescence, 30 min; inhibition, % at 20 µM; hit rate 4.2% among 47,000; AID 1645853
USP10 inh = blocks human USP10 ubiquitin-rhodamine cleavage; Q14694; purified USP10, Ub-rhodamine fluorescence, 60 min; inhibition, % at 20 µM; hit rate 1.1% among 47,000; AID 1645856
USP7 inh = human USP7 deubiquitinase inhibition. AID 1645854. hit rate 0.3% among 47,000. inhibition, % at 20 µM. purified USP7, Ub-rhodamine cleavage fluorescence
Each line names hits and unclear results; the compound was inactive in the other large screens. Cut-off read from the data, not from the text of the source: active = inhibition above about 30%; inactive = the rest.

COc1ccc(N(CC(=O)Nc2cccc(F)c2)S(=O)(=O)c2ccc(OC)c(OC)c2)cc1	USP17 block 36, USP30 block 51
CSc1ccccc1NC(=O)COC(=O)C(Cc1c[nH]c2ccccc12)NC(=O)c1ccccc1Cl (centres undefined)	USP30 block 30
CCn1c(CN2CCN(Cc3ccccc3)CC2)nc2ccccc21	none
CCc1nc(-c2cccc(NC(=O)C3CC(=O)N(c4ccccc4)C3)c2)no1 (centres undefined)	none
COc1cccc(C(=O)Nc2ccc(SC(C(=O)Nc3ccccc3)c3ccccc3)cc2)c1 (centres undefined)	none
O=C(Nc1ccccc1Cl)C1Cc2ccccc2CN1C(=O)c1ccccc1 (centres undefined)	USP8 inh 36
O=C(CNC(=O)c1ccc2nc(-n3cccc3)sc2c1)NCc1ccco1	USP8 inh 76.4
CCOC(=O)C1=C(C)Oc2ncn3nc(-c4ccccn4)nc3c2C1c1ccccc1 (centres undefined)	none
CC(=O)Nc1ccc(SC(C)C(=O)N2CCc3ccccc3C2)cc1 (centres undefined)	none
CCOc1cc2[nH]c(=O)n(CC3CCC(C(=O)N4CCN(c5ccccn5)CC4)CC3)c(=O)c2cc1OCC (centres undefined)	none
Cc1nn(-c2ccccc2)c2[nH]c(=O)c(CNCc3ccco3)cc12	none (no result: USP30 block)
O=C(CCc1ccccc1)N1CCN(c2cc(-c3cccnc3)[nH]n2)CC1	USP30 block 30
O=C(CSc1ncccc1C(=O)N1CCC(Cc2ccccc2)CC1)Nc1ccc(Cl)cc1	none
CC(=O)N(O)CCC[C@@H]1NC(=O)[C@H](CCCN(O)C(C)=O)NC1=O	USP17 block 36
CCOc1ccc(C(c2c(O)cc(C)[nH]c2=O)c2c(O)cc(C)[nH]c2=O)cc1	none
CCn1c(CN2CCOCC2)nnc1SCC(=O)c1ccc(F)cc1	none
CCOc1ccccc1NC(=O)Cn1nnc(C(=O)Nc2cc(C)cc(C)c2)c1N	none (no result: USP17 block)
O=C(c1csc2c1CCCC2)N1CCN(C(c2ccccc2)c2ccccc2)CC1	USP30 block 31
COc1ccc(C2C(C(=O)Nc3ccccc3OC)=C(C)Nc3nnnn32)cc1Br (centres undefined)	USP17 block 74.4
Cc1cc(C)cc(-n2ccn3c(CCC(=O)Nc4cccc(F)c4)nnc3c2=O)c1	none
COCCNC(=O)C1c2ccccc2C(=O)N(Cc2ccccc2)C12CCCC2 (centres undefined)	USP30 block 32.3
Cc1cc(C)nc(-n2nc(C)cc2NC(=O)c2ccc3c(c2)OCO3)n1	none
COc1cc(NC(=O)c2cc(-c3ccncc3)n(-c3ccccc3)n2)cc(OC)c1	none
O=C(c1cc(C2CC2)[nH]n1)N1CCC(C2Nc3ccccc3S(=O)(=O)N2)CC1 (centres undefined)	none
Cc1c(C(=O)NCc2cccnc2)oc2ccc3c(c12)C(O)CC1(CCCCC1)O3 (centres undefined)	none
CCN1CCCC1CN(Cc1cc2cc(OC)ccc2[nH]c1=O)C(=O)Nc1ccccc1Cl (centres undefined)	USP17 block 49
O=C1COc2ccccc2C/C=C/CC2(CCCN(C(=O)CCN3CCCC3=O)C2)CN1 (centres undefined)	none
COC(=O)c1ccc(NS(=O)(=O)c2c[nH]c3ccc([N+](=O)[O-])cc23)cc1	USP17 block 45
Clc1ccc(-c2cc3n(c2)CCc2cc4c(cc2-3)OCO4)cc1	USP8 inh 70
COc1ccccc1NC(=O)COc1cc(CSc2ncccn2)ncc1OC	none
CCN1C(=O)C2(CCN(CC(C)C)CC2)CC12CCN(C(=O)c1cccc(Cl)c1)CC2	none
Cc1cccc(NC(=O)Cn2cnc(-c3noc(-c4ccccc4)n3)c2)c1C	USP30 block 44, USP8 inh 73
N#Cc1ccc(OCC(=O)Nc2ccc(-c3cn4ccsc4n3)cc2)cc1	USP8 inh 46
O=C(CSc1nc2ccccc2[nH]1)c1ccccc1F	none
c1ccc(-c2cc(CSc3nc4ccccc4[nH]3)no2)cc1	USP17 block 33
O=C(COc1ccc(Cl)cc1)N1CCC(c2c[nH]c3ccccc23)(c2c[nH]c3ccccc23)CC1	USP30 block 39 (no result: USP17 block)
C[C@@H]1Cc2cc(O)cc(O)c2C(=O)O[C@H](C)CC(=O)OC[C@@H](O)CC(=O)O[C@H](C)Cc2cc(O)cc(O)c2C(=O)O[C@H](C)CC(=O)O1	none
Cc1ccc(-c2c3c4n(c(-c5ccc(F)cc5)cn4c2C(=O)NC2CCCCC2)CCCC3)cc1	none
Cc1cccc(NC(=O)Nc2ccccc2SCc2cc(=O)n3oc(C)cc3n2)c1	none
CCn1cnc2c1CN(S(=O)(=O)c1cccc3cccnc13)CC2	none
O=C1C/C(=C\c2cccc(Cl)c2)Cc2ccccc21	USP30 block 39, USP8 inh 34
CC(=O)c1ccc(OCc2csc(-c3ccc(F)cc3)n2)cc1	USP17 block 43, USP30 block 37
COCC(=O)N1CCC([C@@H]2C[C@H](C(F)(F)F)n3nc(C(C)(C)C)cc3N2)CC1	USP17 block 51 (no result: USP30 block)
CCOc1ccc(N2CCCn3c2nc2c3c(=O)n(Cc3cccc4ccccc34)c(=O)n2C)cc1	none
COc1cc(NC(=O)Cn2c(=O)n(CC3CCC(C(=O)NC4CCCC4)CC3)c(=O)c3ccccc32)cc(OC)c1 (centres undefined)	USP17 block 61, USP30 block 44
O=C(Cc1ccccc1O)N1CCc2nc3ccccc3c(=O)n2CC1	none
C=C[C@@]1(C)CC[C@@]2(C)[C@@H](CC[C@]3(C)C(C)=C(O)C(=O)C[C@H]23)C1	USP17 block 43, USP30 block 37
CC(C)c1ccc(-n2c(=O)c3ccccc3c3ccccc3c2=O)cc1	USP30 block 35
COc1cccc(C(C(=O)NC2CCCCC2)N(Cc2ccco2)C(=O)C2COc3ccccc3O2)c1 (centres undefined)	none
CN(C)CCCN(C(=O)CS(=O)(=O)c1ccc(F)cc1)c1nc2ccccc2s1	none
O=c1oc2ccccc2cc1S(=O)(=O)N1CCCCC1	none
COc1ccc(Cl)cc1NC(=O)COC(=O)C(Cc1c[nH]c2ccccc12)NC(=O)c1ccccc1Cl (centres undefined)	USP30 block 31
O=C(COc1nc2ccccc2nc1N1CCOCC1)N1CCc2ccccc21	none
COc1ccc(Nc2cc(-c3cccc(C(F)(F)F)c3)nc(-c3ccncc3)n2)cc1	USP8 inh 38 (no result: USP17 block)
COc1ccc(CNC(=O)Cn2c(=O)cc(-c3ccccc3)c3c(C)nn(-c4ccccc4)c32)cc1	USP30 block 31
Cc1ccccc1NC(=O)CN1C(=O)C2CCCN2C(=O)c2ccc(F)cc21 (centres undefined)	none
CCOc1ccccc1CNC(=O)CCn1cnc2ccccc2c1=O	none
COc1cccc(CN2C[C@@H]3C[C@@H](O)CN3C[C@H]2Cc2ccccc2)c1	none
CCC(=O)N1c2ccccc2NC2=C(C(=O)CC(c3ccccc3OCc3ccccc3)C2)C1c1ccccc1 (centres undefined)	USP17 block 36, USP30 block 61
O=C(CCn1cnc2ccccc2c1=O)Nc1ccc(Cl)cc1	USP17 block 40
CC(C)=CCC/C(C)=C/C[C@]1(O)C(=O)c2cc(O)cc(O)c2C(=O)[C@@]1(Cl)CC=C(C)C	USP17 block 50.1
O=C(COC(=O)c1cc2ccccc2cc1O)Nc1ccc(N2CCOCC2)cc1	none
